Source: PubChem BioAssay (NCI)
The panel holds about 83,000 compounds, 20% with a hit somewhere; the sample as a whole holds those more often.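 How to read the values: 0–100, growth inhibition (40 = 60% inhibited); 0, no net growth; -100 to 0, cell death (-40 = 40% of starting cells died; -100 = all dead).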 Values without a mark were called inactive. Calls of active or inactive are those of the source. Rule for the calls: active = growth percent below 10; inactive = the rest.

Assays:
Test in all cases: NCI-60 one-dose screen, 48 h (100 = growth as untreated, 0 = no growth, -100 = all killed)
Details in all cases: 10 µM unless noted
NCI-H23 lung = system: NCI-H23 lung
NCI-H226 lung = system: NCI-H226 lung
HOP-62 NSCLC = system: HOP-62 NSCLC
NCI-H460 lung = system: NCI-H460 lung
HOP-92 NSCLC = system: HOP-92 NSCLC
NCI-H522 lung = system: NCI-H522 lung
A549/ATCC NSCLC = system: A549/ATCC NSCLC
786-0 renal = system: 786-0 renal
COLO 205 colon = system: COLO 205 colon
DU-145 prostate = system: DU-145 prostate
K-562 leukemia = system: K-562 leukemia
MALME-3M melanoma = system: MALME-3M melanoma
MDA-MB-231 breast = system: MDA-MB-231 breast
RXF 393 renal = system: RXF 393 renal
SF-268 CNS = system: SF-268 CNS
SF-295 CNS = system: SF-295 CNS
SF-539 CNS = system: SF-539 CNS
UACC-257 melanoma = system: UACC-257 melanoma
M14 melanoma = system: M14 melanoma

Row | SMILES | growth (NCI-H23 lung) | growth (NCI-H226 lung) | growth (HOP-62 NSCLC) | growth (NCI-H460 lung) | growth (HOP-92 NSCLC) | growth (NCI-H522 lung) | growth (A549/ATCC NSCLC) | growth (786-0 renal) | growth (COLO 205 colon) | growth (DU-145 prostate) | growth (K-562 leukemia) | growth (MALME-3M melanoma) | growth (MDA-MB-231 breast) | growth (RXF 393 renal) | growth (SF-268 CNS) | growth (SF-295 CNS) | growth (SF-539 CNS) | growth (UACC-257 melanoma) | growth (M14 melanoma)
1 | Cc1cc(-c2cc(C)c(N)cc2C)c(C)cc1N | 101% | 103% | 93.1% | 113% | 45.9% | 86.1% | 107% | 84.1% | 99.2% | 121% | 54.7% | 84.2% | 82.8% | 111% | 95.9% | 84.1% | 97.5% | 90.5% | 65.6%
2 | COc1ccc2c(c1)c(-c1nn3cc(-c4cccs4)nc3s1)cn2C | 82.5% | 78.9% | 85.6% | 68.7% | 44.7% | 63% | 81.1% | 97.5% | 64.5% | 89.7% | 51% | 72.1% | 54.1% | 96.3% | 80.3% | 66.9% | 81.3% | 105% | 71.6%
3 | Cc1ccc(C(=O)NN2C(=O)CSC2c2cccc([N+](=O)[O-])c2)cn1 (configuration not stated) | 93.2% | 95.6% | 93% | 108% | 81.3% | 109% | 92.9% | 106% | 105% | 107% | 98.9% | 111% | 96.6% | 82.8% | 104% | 99.4% | 106% | 75.8% | 96.4%
4 | COc1cccc(Cc2cc(-c3ccccc3)nn(CC(=O)c3ccccc3)c2=O)c1 | 74.2% | 60.7% | 60.4% | 37.8% | 46.9% | 72.4% | 79.5% | 55.8% | 84.9% | 63.3% | 22.5% | 97.1% | – | 60.1% | 54% | 68.1% | 49.9% | 95% | 60.3%
5 | COc1ccc(CNC(=O)C(=O)[C@H](Cc2ccccc2)NC(=O)c2[nH]c3ccccc3c(=O)c2C)cc1 | 101% | 103% | 102% | 108% | 117% | 96.4% | 95.6% | 102% | 113% | 104% | 92.9% | 107% | 95.6% | 104% | 101% | 103% | 98.7% | 98.9% | 99.6%
6 | Cc1oc2nc[nH]c(=O)c2c1C(=O)/C=C/c1ccc(Br)cc1 | -11.2% (active) | -8.79% (active) | 12.1% | 3.92% (active) | -10.7% (active) | 13.9% | 9.19% (active) | 11.5% | 3.83% (active) | 5.67% (active) | 10.8% | 24.5% | 16.1% | 4.34% (active) | 5.39% (active) | 14.2% | -9.63% (active) | 32.7% | 15.4%
7 | COc1ccc(OC)c(/C=C2\Oc3cc(OCCN4CCC(Cc5ccccc5)CC4)ccc3C2=O)c1 | 88.1% | 91% | 94.4% | 82.2% | 55.2% | 86.6% | 92% | 77.6% | 25.3% | 97.3% | 20.7% | 92.6% | 82.9% | 55.5% | 85.1% | 102% | 87% | 101% | 77.2%
8 | Oc1ccc(Cl)cc1Cc1cc(Cl)cc(Cl)c1O | 9.44% (active) | 90.1% | 22.9% | 20.9% | -24.9% (active) | 38.9% | 46.8% | 59.5% | 114% | 33.2% | 5.3% (active) | -19.5% (active) | 69.2% | 74% | 42.3% | -15.1% (active) | 19.8% | 74.1% | 65.9%
9 | FC(F)(F)c1cc(Nc2ccc3c(OCCCN4CCOCC4)cccc3n2)ccc1Cl | 60.8% | 68.5% | 51.2% | 17.3% | 60.2% | 49.5% | 30.5% | -42.1% (active) | -38.1% (active) | 55.9% | -31.6% (active) | 54.3% | 10.1% | 23.9% | 54.6% | 0.167% (active) | 36.2% | 96.6% | 40.4%
10 | CNc1ccc(Nc2cccc(C)c2)c2c1C(=O)c1ccccc1C2=O | 89.9% | 93.1% | 102% | 87.6% | 28.9% | 75.9% | 97.7% | 100% | 105% | 85% | 92.7% | 147% | 96.1% | 93.4% | 87.5% | 146% | 99% | 107% | 122%
11 | O=C(CCc1nnc(-c2c(Cl)cccc2Cl)o1)c1nc2ccccc2[nH]1 | 61.9% | 83.7% | 71.6% | 77.3% | 6.67% (active) | 49.8% | 69.7% | 73.8% | 62.6% | 82.2% | 2.22% (active) | 79.3% | 38.3% | 81.5% | 68.1% | 59.5% | 95.2% | 78.6% | 55.8%
12 | CCC(=O)Nc1ccc(-c2nc(-c3cccc(OC)c3)c(-c3ccnc(Br)c3)[nH]2)cc1 | 76.9% | 55.1% | 75.3% | 49.4% | 61.4% | 56.9% | 60.9% | 40.8% | 71.2% | 70.6% | 24.1% | 69.4% | 71.8% | -22.8% (active) | 75.8% | 16.1% | 51.1% | 74.4% | 63.1%
13 | COc1cccc(Oc2ccccc2NC(=O)CNC(=O)c2cccc3ccccc23)c1 | 31.6% [5 µM] | 53.7% [5 µM] | 35.3% [5 µM] | 6.08% [5 µM] (active) | 31.6% [5 µM] | -10.3% [5 µM] (active) | 26.8% [5 µM] | 28.4% [5 µM] | -13.5% [5 µM] (active) | 5.14% [5 µM] (active) | 11.8% [5 µM] | 51.3% [5 µM] | 7.29% [5 µM] (active) | 52.4% [5 µM] | 34.6% [5 µM] | 14.6% [5 µM] | -7.85% [5 µM] (active) | 83.6% [5 µM] | -6.36% [5 µM] (active)
14 | C=C1CC[C@@]2(C#N)[C@H]3[C@H](CC[C@@H]2C)[C@@H](C)C[C@@H](CC(C)(C)C#N)[C@H]13 | 44.1% | 62.7% | 41.9% | 22.8% | -16.9% (active) | 47.7% | 42.9% | 43% | 35.5% | 45.4% | 9.97% (active) | 103% | 61.3% | 86.2% | 47% | 14.4% | 43.9% | 71.9% | 20.9%
15 | O=C1/C(=C/c2ccc(F)cc2)Sc2c(Br)cccc21 | 50% | 79.4% | 69.1% | 93.6% | -3.06% (active) | 70.9% | 68.9% | 100% | 105% | 99.7% | 80% | 99.9% | – | 85.8% | 79% | 87.3% | 75.5% | 85.9% | 92.8%
16 | CN1CCN(CC(=O)N2c3cccc4cccc(c34)N(C(=O)CN3CCN(C)CC3)C2c2cn(-c3ccccc3)nc2-c2cccc([N+](=O)[O-])c2)CC1 | 1.14% (active) | 88.2% | -20.2% (active) | 1.88% (active) | 42.9% | -3.45% (active) | 15.7% | -83.4% (active) | -68.5% (active) | 28.7% | -43.9% (active) | -86.7% (active) | -60.9% (active) | -19.1% (active) | 7.89% (active) | -67.1% (active) | -86.1% (active) | -75.9% (active) | -81.7% (active)
